High-throughput results deposited in PubChem by several laboratories.
An excerpt weighted towards active compounds, which were near 3% of everything screened.
PAFAH1B3 FP inh: inhibitors of human PAFAH1B3. recombinant PAFAH1B3, FP-rhodamine probe, fluorescence polarization. inhibition, % at 3.39 µM. actives 0.28% (n = 340,000);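 active means inhibition above the screen-wide average of all tested compounds plus 3 SD, cut at about 25% in these data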;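 further: 0% = enzyme with DMSO only and 100% = wells lacking PAFAH1B3 protein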
Target sequence (Q15102 whole entry, looked up): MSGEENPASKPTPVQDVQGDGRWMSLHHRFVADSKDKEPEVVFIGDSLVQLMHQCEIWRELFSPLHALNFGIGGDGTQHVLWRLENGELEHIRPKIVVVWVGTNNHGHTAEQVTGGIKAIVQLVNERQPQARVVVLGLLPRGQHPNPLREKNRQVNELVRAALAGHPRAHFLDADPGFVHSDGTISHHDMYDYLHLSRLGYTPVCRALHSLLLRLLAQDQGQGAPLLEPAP
pPAFAH FP inh: inhibitors of human plasma PAF acetylhydrolase (pPAFAH) | recombinant pPAFAH, FP-rhodamine probe fluorescence polarization | actives 1.5% (n = 330,000) | Q13093 | inhibition, % at 3.39 µM;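 active means inhibition above the mean inhibition across the screen plus 3 SD, cut at about 25% in these data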;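 further: inhibitors block binding of the rhodamine activity-based probe so polarization drops; 0% = enzyme with DMSO and 100% = wells lacking pPAFAH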
PAFAH1B2 FP inh: inhibitors of human PAFAH1B2; recombinant PAFAH1B2, FP-rhodamine activity probe, fluorescence polarization; inhibition, % at 3.39 µM; actives 1.2% (n = 340,000);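 active means inhibition above the mean of all tested compounds plus 3 SD, cut at about 24% in these data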;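 further: 0% = enzyme with DMSO and 100% = wells lacking PAFAH1B2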
Target sequence (P68402 whole entry, looked up): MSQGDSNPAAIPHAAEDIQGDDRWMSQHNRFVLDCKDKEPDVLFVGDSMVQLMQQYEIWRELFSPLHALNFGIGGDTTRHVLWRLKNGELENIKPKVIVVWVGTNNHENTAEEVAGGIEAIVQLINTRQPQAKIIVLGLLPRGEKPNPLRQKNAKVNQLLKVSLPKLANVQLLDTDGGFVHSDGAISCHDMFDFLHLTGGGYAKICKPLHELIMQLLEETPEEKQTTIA
PAFAH2 inh: PAFAH2 (human) inhibition. inhibition, % at 3.39 µM. recombinant PAFAH2, FP-rhodamine activity probe, fluorescence polarization. AID 492956. actives 0.99% (n = 340,000). Q99487;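 active means inhibition above the mean over all tested compounds plus 3 SD, cut at about 30% in these data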;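 further: inhibitors block probe labeling of enzyme so polarization drops; 0% = enzyme with DMSO and 100% = wells lacking PAFAH2 protein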
DAGLB inhibitor: diacylglycerol lipase beta (human) inhibition; Q8NCG7; HEK293T DAGLB membrane lysate, EnzChek fluorogenic substrate; inhibition, % at 5.17 µM; actives 0.059% (n = 340,000); in the data active means inhibition above about 34%;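 further: 0% = enzyme with vehicle and 100% = wells lacking enzyme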
ATG4B inhibitor: blocks human ATG4B protease cleavage of LC3 substrate | Q9Y4P1 | ATG4B cleavage of LC3-PLA2, NBD-HPC fluorescence, 1 h | inhibition, % at 8.33 µM | actives 0.51% (n = 340,000); in the data active means inhibition above about 40%
An asterisk follows results filed as active; · = no result given.

SMILES	PAFAH1B3 FP inh	pPAFAH FP inh	PAFAH1B2 FP inh	PAFAH2 inh	DAGLB inhibitor	ATG4B inhibitor
CC(=O)Nc1ccc(/C=C/c2nc(-c3ccccc3O)n[nH]2)cc1	11	-6	-1	-4	-1	-16
O=S(=O)(Nc1cccnc1)c1ccc(Br)c2ccccc12	9	11	26*	3	5	3
COc1ccc(S(=O)(=O)NNC(=O)Nc2ccc(F)cc2F)c(OC)c1	7	0	2	0	-2	4
COC(C/C=C\C(=O)COCc1ccccc1)OC	·	25*	·	·	·	·
Cc1ccccc1CC(=O)N1CCN(S(=O)(=O)c2cccs2)CC1	9	9	-2	0	2	-10
CCOc1c(Br)cc(C(=O)OCC(=O)N2CCc3ccccc3C2)cc1OC	8	6	5	13	-5	4
O=C(N/N=C/c1ccc(O)c2ncccc12)c1cccc(Br)c1	26*	27*	17	13	9	-3
O=C(C[C@@H]1C/C=C/CC[C@@H](Cc2ccc(F)cc2)C(=O)O[C@@H](c2ccccc2)CNC1=O)NCCO	-5	7	18	1	-1	-16
COc1ccc(-c2csc(N3CCN(C(=O)c4ccco4)CC3)n2)cc1	4	2	9	4	1	7
C/C(CCc1oc2c(Br)cc(Br)cc2c1-c1ccc(C)o1)=N\O	10	22	2	-3	13	12
COc1ccc(-c2[nH]c(-c3ccc(C)cc3)nc2SCC(=O)Nc2nccs2)cc1	2	4	4	-7	2	10
Cc1cc(C)c(OCC(=O)OCC(=O)NC2CCC(C)CC2)c(C)c1 (stereo not drawn)	3	26*	6	-3	-6	-1
COc1ccc(O)c(CNc2ccccc2F)c1	2	8	11	5	-3	-5
O=C1NC[C@@H](c2ccccc2)OC(=O)[C@@H](Cc2ccc(F)cc2)CC/C=C/C[C@H]1CC(=O)N(CCO)Cc1ccccc1	10	20	66*	1	3	1
Cc1ccccc1Cn1c(NC2CCCC2)nc2c1c(=O)[nH]c(=O)n2C	3	33*	2	5	3	-7
CCc1c(O)nc(SCC(=O)c2ccccc2)n(-c2ccccc2)c1=O	9	26*	1	14	0	5
CC1CCCC(NC(=O)COC(=O)COc2ccc(Br)cc2)C1C (stereo not drawn)	4	16	18	-4	-5	-2
COCCCn1c(SCC(=O)Nc2sc3c(c2C#N)CCCC3)nnc1-c1ccncc1	3	26*	0	11	7	-4
CC1(C)N([O-])c2cc([N+](=O)[O-])ccc2[N+]1=O	·	31*	·	·	·	-2
CCCCCCCc1nc2c(=O)n(C)c3ccccc3c2o1	4	31*	1	5	-1	0
O=C(Cc1ccc(Cl)cc1)NNC1CC(=O)N(c2ccc3ccccc3c2)C1=O (stereo not drawn)	5	5	25*	-1	-1	4
O=c1[nH]c(CN2CCN(S(=O)(=O)c3ccc(Cl)cc3)CC2)nc2cc(Cl)ccc12	4	-8	24*	1	2	-17
COc1ccc(S(=O)(=O)N2CCN(CC(=O)Nc3c(C)n[nH]c3C)CC2)cc1OC	8	2	8	2	-3	5
Oc1ccc(/C=N/Nc2ccc3ccccc3c2)c(O)c1	12	25*	2	5	1	-7
Cc1ccc(NC(=S)NC2CC3CCCC(C2)N3Cc2cccs2)cc1 (stereo not drawn)	-1	-1	10	9	1	5
SMILES	PAFAH1B3 FP inh	pPAFAH FP inh	PAFAH1B2 FP inh	PAFAH2 inh	DAGLB inhibitor	ATG4B inhibitor
CCC(C)N1C(=O)/C(=C/c2c(NCCCOC(C)C)nc3c(C)cccn3c2=O)SC1=S (stereo not drawn)	38*	0	34*	52*	-7	3
Cc1oc2ccc(NS(=O)(=O)c3ccccc3)cc2c1C(=O)Nc1ccccc1	3	33*	8	1	-3	-3
O=S(CC(O)(c1ccccc1)c1ccccc1)CC(O)(c1ccccc1)c1ccccc1	·	·	·	·	-2	·
CC1CCN(S(=O)(=O)c2ccc(NC(=O)[C@@H]3CCCC[C@@H]3C(=O)O)cc2)CC1	1	1	48*	4	1	-2
Cc1nnc(N/N=C/c2ccc(O)c([N+](=O)[O-])c2)[nH]c1=O	14	-2	4	-6	-1	8
CSc1ccc(/C=C/C(=O)OCC(=O)NC2CCCCCC2)cc1	·	·	·	·	-4	·
CC1(C)CC2CC(C)(CN2S(=O)(=O)c2cccc(C(N)=O)c2)C1 (stereo not drawn)	5	0	29*	-2	1	-1
N#CC1=C2SCN(c3ccccc3)CN2C(=O)CC1c1cccs1 (stereo not drawn)	5	24	5	2	5	-2
COC(=O)[C@]1(C)N[C@H](CN(C)S(=O)(=O)c2ccc(F)cc2)[C@@H]2C(=O)N(C)C(=O)[C@@H]21	3	-10	4	0	-1	-4
O=C(OCCN1CCOCC1)c1ccc(Cl)cc1Cl	1	6	4	6	1	-7
C1CCCCCC2(CCCCC1)OCC(CN1CCOCC1)O2 (stereo not drawn)	6	4	26*	9	-8	18
Cc1ccc2c(c1)c1c3n2CC(=C2C(=O)OC(C)(C)OC2=O)NC3CCC1 (stereo not drawn)	13	29*	3	22	5	-21
Cc1c2cnn(CC(=O)Nc3c(F)c(F)cc(F)c3F)c(=O)c2c(C)n1Cc1ccccc1F	-6	27*	-3	21	12	12
Cc1c(Cl)cccc1NC(=O)CSc1sc2c(O)cc(=O)[nH]c2c1C#N	4	20	8	-1	9	-6
Cc1ccc(-c2nnc(SCC(=O)N(C)C)nc2-c2ccc(C)cc2)cc1	-2	4	-1	-3	1	-3
Cc1ccc(C(=O)CSc2nnc(-c3snnc3C)n2C2CC2)cc1	7	8	-1	2	-1	-3
N#Cc1c(NC(=O)CSc2n[nH]c(N)n2)oc(-c2ccccc2)c1-c1ccccc1	10	12	25*	-3	0	-8
CCCc1cc(C(=O)OCC(=O)NCCc2ccccc2)sc1C	·	·	·	·	-9	·
O=C(COc1ccc(S(=O)(=O)N2CCCC2)cc1)NCC1CCCO1 (stereo not drawn)	4	4	0	3	-1	-2
Cc1cccnc1NC(=O)CCc1c[nH]c2ccccc12	3	5	3	3	2	-1
Cc1cc(C)c2nc(NNC(=O)c3ccc(S(=O)(=O)N4CCCC(C)C4)cc3)sc2c1 (stereo not drawn)	6	29*	3	-2	-2	0
O=C(COC(=O)c1cc(S(=O)(=O)N2CCOCC2)ccc1F)NC1CCCCC1	4	2	6	1	-1	2
